Results taken from article PMC4336329 (PLoS ONE, 2015).
Among all 310,000 compounds or so, about 14,000 (4.5%) showed an effect of 50% or more. The effect is printed as a negative number. For the sample, strong results were picked, then their nearest neighbours and some compounds at random.
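Further: peak tail current of the secondary pulse compared with the same well before compound.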

The compounds below were run against human ether-à-go-go-related gene (hERG) potassium channel (human, UniProt Q12809) (assay: primary screen, population patch clamp on CHO cells stably expressing hERG; higher = less effect of the substance).
Sequence of human ether-à-go-go-related gene (hERG) potassium channel (Q12809 whole entry, looked up): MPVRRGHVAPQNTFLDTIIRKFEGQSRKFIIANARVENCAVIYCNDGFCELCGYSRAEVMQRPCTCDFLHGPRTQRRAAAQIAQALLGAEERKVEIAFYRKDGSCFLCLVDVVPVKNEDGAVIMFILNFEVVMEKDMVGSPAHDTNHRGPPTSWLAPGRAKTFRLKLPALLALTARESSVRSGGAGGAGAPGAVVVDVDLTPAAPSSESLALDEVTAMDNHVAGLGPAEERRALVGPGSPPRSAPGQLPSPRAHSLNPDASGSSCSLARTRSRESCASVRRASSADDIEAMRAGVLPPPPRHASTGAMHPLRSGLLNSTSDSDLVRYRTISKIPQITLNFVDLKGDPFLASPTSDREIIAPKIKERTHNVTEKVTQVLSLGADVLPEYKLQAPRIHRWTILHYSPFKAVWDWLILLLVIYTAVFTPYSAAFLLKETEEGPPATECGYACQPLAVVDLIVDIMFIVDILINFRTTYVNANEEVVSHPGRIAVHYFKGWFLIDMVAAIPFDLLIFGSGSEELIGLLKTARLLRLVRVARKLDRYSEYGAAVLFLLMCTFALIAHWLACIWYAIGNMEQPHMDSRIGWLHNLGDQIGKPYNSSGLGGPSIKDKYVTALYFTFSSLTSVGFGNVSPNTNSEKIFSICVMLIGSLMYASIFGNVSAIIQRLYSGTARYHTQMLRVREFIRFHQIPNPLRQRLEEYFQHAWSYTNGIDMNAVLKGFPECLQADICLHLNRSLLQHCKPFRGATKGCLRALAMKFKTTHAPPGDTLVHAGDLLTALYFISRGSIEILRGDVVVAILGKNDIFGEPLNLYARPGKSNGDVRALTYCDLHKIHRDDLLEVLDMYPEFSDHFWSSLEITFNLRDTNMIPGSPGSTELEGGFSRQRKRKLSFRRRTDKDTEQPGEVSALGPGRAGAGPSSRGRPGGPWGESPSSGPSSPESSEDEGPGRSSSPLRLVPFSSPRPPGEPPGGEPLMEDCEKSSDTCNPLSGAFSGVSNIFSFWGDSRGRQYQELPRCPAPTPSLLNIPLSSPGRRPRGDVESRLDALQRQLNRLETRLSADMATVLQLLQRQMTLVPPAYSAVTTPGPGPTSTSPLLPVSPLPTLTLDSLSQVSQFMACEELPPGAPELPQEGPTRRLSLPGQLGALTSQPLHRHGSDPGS
In the case of `Cc1sc2nc(CN3CCOCC3)nc(NS(=O)(=O)c3ccc4c(c3)OCCO4)c2c1C`, the “hERG current change (%, negative = inhibition) at 10uM” value is reported as 6.33%.
In the case of `OCCC1CN(Cc2nc3ccccc3s2)CCN1C1CCCC1` (centres unmarked), the “hERG current change (%, negative = inhibition) at 10uM” value is reported as -48.9%.
`CC(OC(=O)c1cccs1)C(=O)NCc1ccc2c(c1)OCO2` (centres unmarked) was tested, and the “hERG current change (%, negative = inhibition) at 10uM” value was 15.4%.
In the case of `O=[N+]([O-])c1cc(Cl)ccc1N1CCCC1`, the “hERG current change (%, negative = inhibition) at 10uM” value is reported as 5.05%.
For `Cc1ccc(/C=N/Nc2nc(C(C)(C)C)cs2)o1.Cl`, the “hERG current change (%, negative = inhibition) at 10uM” value was -22.5%.
With `Cc1nc2c(-c3ccccc3)cnn2c(N2CCOCC2)c1C` the “hERG current change (%, negative = inhibition) at 10uM” value was 11.8%.
`O=C(O)c1ccc(-c2sc(Nc3ccccc3)n[n+]2-c2ccc(F)cc2)cc1.[Cl-]` was tested, and the “hERG current change (%, negative = inhibition) at 10uM” value was 2.83%.
For `COc1ccc(CNC(=S)N/N=C(/C)c2ccccc2)cc1`, the “hERG current change (%, negative = inhibition) at 10uM” value was -6.47%.
For `CN(Cc1ccc(-n2cccn2)cc1)Cc1cn(C)nc1-c1ccccc1F`, the “hERG current change (%, negative = inhibition) at 10uM” value was -74.9%.
In the case of `CN(CC(=O)Nc1c(Cl)cccc1Cl)C(=O)c1ccc(-n2cncn2)c([N+](=O)[O-])c1`, the “hERG current change (%, negative = inhibition) at 10uM” value is reported as 5.71%.
For `Cc1cc(=O)oc2cc(OCC(=O)Nc3ccccc3C(=O)O)ccc12`, the “hERG current change (%, negative = inhibition) at 10uM” value was 11.6%.
For `Cc1ccc(C)c(N2CCN(CCCNC(=O)Cn3cc4c(n3)CCCCC4)CC2)c1`, the “hERG current change (%, negative = inhibition) at 10uM” value was -69.3%.
With `CCCSc1nnc(NC(=O)c2ccco2)s1` the “hERG current change (%, negative = inhibition) at 10uM” value was 2.42%.
For `COC(=O)c1[nH]c(C)c(/C(O)=C2\C(=O)C(=O)N(CCN(C)C)C2c2cccs2)c1C` (centres unmarked), the “hERG current change (%, negative = inhibition) at 10uM” value was 16.9%.
In the case of `COc1ccc2c(c1)sc(N)[n+]2Cc1cc(C)cc2cccnc12.[Br-]`, the “hERG current change (%, negative = inhibition) at 10uM” value is reported as -74%.
For `NC(=O)NC(=O)CSc1ccccc1`, the “hERG current change (%, negative = inhibition) at 10uM” value was 17.1%.
`O=Cc1cn(Cc2ccc(Br)cc2)c2ccccc12` was tested, and the “hERG current change (%, negative = inhibition) at 10uM” value was 15%.
In the case of `CCS(=O)(=O)Nc1ccc(C2=NN(C(=O)c3ccco3)C(c3ccc(C)cc3)C2)cc1` (centres unmarked), the “hERG current change (%, negative = inhibition) at 10uM” value is reported as -21%.
For `Cc1c(NC(=O)C2CC(c3c(F)cccc3Cl)=NO2)c(=O)n(-c2ccccc2)n1C` (centres unmarked), the “hERG current change (%, negative = inhibition) at 10uM” value was 14.7%.
In the case of `CCNc1nc(OC)nc(SCC(=O)Nc2ccccc2)n1`, the “hERG current change (%, negative = inhibition) at 10uM” value is reported as 17.2%.
With `Cc1cc(S(=O)(=O)Nc2ccc(C(=O)NCC(c3ccco3)N3CCCC3)cc2)ccc1F` (centres unmarked) the “hERG current change (%, negative = inhibition) at 10uM” value was -50.6%.
`O=C(N/C(=C\c1ccco1)C(=O)N1CCC(O)CC1)c1ccccc1` was tested, and the “hERG current change (%, negative = inhibition) at 10uM” value was 27.7%.
`O=C(c1ccccc1)c1cc([N+](=O)[O-])ccc1N1CCOCC1` was tested, and the “hERG current change (%, negative = inhibition) at 10uM” value was -30.7%.
With `Cc1ccc(-c2nnc(N3CC(C)OC(C)C3)c3ccccc23)cc1` (centres unmarked) the “hERG current change (%, negative = inhibition) at 10uM” value was -20.6%.
In the case of `CCOC(=O)C1CCN(C(=O)c2cc3c(-c4ccc(OC)c(OC)c4)nn(C)c3s2)CC1`, the “hERG current change (%, negative = inhibition) at 10uM” value is reported as -17%.
With `CCC(CC)C(=O)Nc1c(C(=O)N2CCN(c3ccccc3)CC2)oc2ccccc12` the “hERG current change (%, negative = inhibition) at 10uM” value was 3.17%.
`O=C(NNC1CC(=O)N(c2ccc(Br)cc2)C1=O)c1ccccn1` (centres unmarked) was tested, and the “hERG current change (%, negative = inhibition) at 10uM” value was -4.01%.
In the case of `CCOC(=O)c1ccc(NC(=O)NCc2ccccc2)cc1`, the “hERG current change (%, negative = inhibition) at 10uM” value is reported as -9.51%.
For `Cc1cc(C(=O)N/N=C/c2c[nH]c3ccccc23)cs1`, the “hERG current change (%, negative = inhibition) at 10uM” value was -8.33%.
